# According to PubChem BioAssay (NCATS):
# Inconclusive results are not listed. Entries that show only a call come without a potency. A number with no mark means an inactive call. The source made the active and inactive calls. The call rests on the fitted dose curve; in most records, active means well fitted curve in the direction sought with a large enough effect; inconclusive means small, poorly fitted or top-dose-only effect, or another doubt; inactive means no such curve, though single readings can be large; an effect the other way counts as inactive or inconclusive.
# Experiments:
# [1] = Primary qHTS for inhibitors of nuclear receptor binding SET domain protein 2 (NSD2) in an isogenic RCH-ACV NSD2 p.E1099K mutant (9B) (AID 1645876)
# [2] = Primary qHTS for inhibitors of nuclear receptor binding SET domain protein 2 (NSD2) in an RCH-ACV wild type WT cells (2C) (AID 1645877)
# Further: nearly all actives have a fitted effect of over 70% in size.
# Potency means the concentration at half of the fitted maximal effect.
smiles,measurement,setting,value
CC1(C)CC[C@]2(C(=O)O[C@@H]3O[C@H](CO[C@@H]4O[C@H](CO)[C@@H](O)[C@H](O)[C@H]4O[C@@H]4O[C@H](CO)[C@@H](O)[C@H](O)[C@H]4O)[C@@H](O)[C@H](O[C@@H]4O[C@H](CO)[C@@H](O)[C@H](O)[C@H]4O)[C@H]3O)CC[C@]3(C)C(=CCC4[C@@]5(C)CC[C@@H](O)[C@@](C)(C(=O)O[C@@H]6O[C@H](CO)[C@@H](O)[C@H](O)[C@H]6O)C5CC[C@]43C)[C@@H]2C1 (some centres not stated),outcome,[1],inactive [at 9.23 µM]
same,outcome,[2],inactive [at 9.23 µM]
CCCOc1ccc(-c2nc(OC)c3ccccc3n2)cc1,Potency,[1],inactive
same,Potency,[2],inactive
CC(C)C1=CC2C(CC[C@]2(C)O)[C@](C)(O)CC1 (some centres not stated),Potency,[1],inactive
same,Potency,[2],inactive
OC[C@H]1O[C@@H](OCCc2ccccc2)[C@H](O[C@@H]2OC[C@](O)(CO)[C@H]2O)[C@@H](O)[C@@H]1O,Potency,[1],inactive
same,Potency,[2],inactive
C[C@H]1[C@H](O)O[C@@H]2O[C@@]3(C)CC[C@H]4[C@H](C)CC[C@@H]1[C@@]24OO3,Potency,[1],1180 nM (active)
same,Potency,[2],833 nM (active)
CC1=C2C[C@H]3O[C@@]3(C)CCC3O[C@@]3(C)C[C@@]2(O)OC1=O (some centres not stated),Potency,[1],inactive
same,Potency,[2],inactive
O=C1C=CC2OC(c3ccccc3)C(O)C2O1 (configuration not stated),Potency,[1],5780 nM (active)
same,Potency,[2],4590 nM (active)
CC(=O)OC1CC2C3(C)CCC(OC(=O)CC(=O)O)C(C)(C)C3CCC2(C)C2(C)CCC(C3(C)CCC(=O)O3)C12 (configuration not stated),Potency,[1],inactive
same,Potency,[2],inactive
C=C1C(=O)O[C@@H]2[C@H]1CCC(C)=C1CCC(=O)O[C@]12C,Potency,[1],9160 nM (active)
same,Potency,[2],4090 nM (active)
O=C(O)c1cc2cccc([N+](=O)[O-])c2[nH]1,Potency,[1],inactive
same,Potency,[2],inactive
CC1=CC(=O)C(=C(C)C)CC2C1CCC2(C)O (configuration not stated),Potency,[1],inactive
same,Potency,[2],inactive
CC1=C(C)C(=O)OC(C(C)C2CCC3C4CC=C5CC(OC6OC(COC7OC(CO)C(O)C(O)C7O)C(O)C(O)C6O)CC(O)C5(C)C4CCC23C)C1 (configuration not stated),Potency,[1],inactive
same,Potency,[2],inactive
OC[C@H]1O[C@@H](OC(CCCCc2ccc(O)cc2)CCc2ccc(O)cc2)[C@H](O)[C@@H](O)[C@@H]1O (some centres not stated),Potency,[1],inactive
same,Potency,[2],inactive
Cc1ccccc1C#Cc1ccc(CCC(=O)O)cc1,Potency,[1],inactive
same,Potency,[2],inactive
COC(=O)C1=CO[C@@H](O[C@@H]2O[C@H](CO)[C@@H](O)[C@H](O)[C@H]2O)[C@H]2[C@@H]1C=C[C@@]21C=C([C@H](C)O)C(=O)O1,Potency,[1],inactive
same,Potency,[2],inactive
C/C=C(\C)C(=O)OCC1OC(OC2OC(COC(=O)/C(C)=C/C)C(OC3OC(CO)C(OC(=O)/C(C)=C/C)C(OC(=O)/C(C)=C/C)C3O)C(O)C2O)C(O)C(O)C1OC1OC(CO)C(OC(=O)/C(C)=C/C)C(OC(=O)/C(C)=C/C)C1O (configuration not stated),"activity change, negative = viability loss",[1],-4.2% [at 9.23 µM]
same,"activity change, negative = cell killing",[2],-15.3% [at 9.23 µM]
COc1ncc(Nc2ncc([C@@H](C)N3CCN(S(C)(=O)=O)CC3)cc2-c2nc(C)nc(N)n2)cc1F,Potency,[1],5.2 nM (active)
same,Potency,[2],20.5 nM (active)
COC1CC(O[C@H]2CC[C@@]3(C)C(CCC4C3[C@H](OC(C)=O)[C@@H](OC(=O)/C=C/c3ccccc3)[C@]3(C)C(C(C)=O)CC[C@]43O)C2)OC(C)C1OC1CC(OC)C(OC2CC(OC)C(OC3OC(C)C(OC4OC(CO)C(O)C(O)C4O)C(OC)C3O)C(C)O2)C(C)O1 (some centres not stated),"activity change, negative = viability loss",[1],-23.3% [at 9.23 µM]
same,"activity change, negative = cell killing",[2],-29.1% [at 9.23 µM]
C=C1C[C@]23C[C@H]1CC[C@H]2[C@]1(C)CCC[C@@](C)(C(=O)O)[C@H]1[C@@H]3C(=O)O,Potency,[1],inactive
same,Potency,[2],inactive
C/C=C(\C)C(=O)O[C@@H]1CC2[C@@H](CC=C3C[C@@H](O[C@H]4C[C@H](OC)[C@H](O[C@H]5C[C@H](OC)[C@H](O[C@@H]6O[C@H](C)[C@@H](O[C@H]7C[C@H](OC)[C@H](O[C@@H]8O[C@H](CO)[C@@H](O)[C@H](O)[C@H]8O)[C@@H](C)O7)[C@H](OC)[C@H]6O)[C@@H](C)O5)[C@@H](C)O4)CC[C@@]32C)[C@@]2(O)CC[C@H](C(C)=O)[C@@]12C (some centres not stated),"activity change, negative = viability loss",[1],-8.77% [at 9.23 µM]
same,"activity change, negative = cell killing",[2],-12.6% [at 9.23 µM]
C[C@@H]1[C@H]2[C@H](O[C@@H]3O[C@H](CO)[C@@H](O)[C@H](O)[C@H]3O)OC=C(C(=O)O)[C@H]2C[C@@H]1O,Potency,[1],inactive
same,Potency,[2],inactive
